Data as given in ChEMBL document CHEMBL2218924, “A broad activity screen in support of a chemogenomic map for kinase signalling research and drug discovery” (Biochem J, 2013).

Legend:
[1] = molecular target: Insulin receptor (Homo sapiens) (UniProt P06213); settings: at 10 µM
[2] = molecular target: Insulin receptor (Homo sapiens) (UniProt P06213); settings: at 1 µM
[3] = molecular target: Insulin receptor (Homo sapiens) (UniProt P06213); settings: at 10 µM; remark: listed apart in the source
[4] = molecular target: Interleukin-1 receptor-associated kinase 1 (Homo sapiens) (UniProt P51617); settings: at 1 µM
[5] = molecular target: Interleukin-1 receptor-associated kinase 1 (Homo sapiens) (UniProt P51617); settings: at 10 µM
[6] = molecular target: T1, Interleukin-1 receptor-associated kinase 4 (Homo sapiens) (UniProt Q9NWZ3); settings: at 1 µM
T1 sequence (whole entry): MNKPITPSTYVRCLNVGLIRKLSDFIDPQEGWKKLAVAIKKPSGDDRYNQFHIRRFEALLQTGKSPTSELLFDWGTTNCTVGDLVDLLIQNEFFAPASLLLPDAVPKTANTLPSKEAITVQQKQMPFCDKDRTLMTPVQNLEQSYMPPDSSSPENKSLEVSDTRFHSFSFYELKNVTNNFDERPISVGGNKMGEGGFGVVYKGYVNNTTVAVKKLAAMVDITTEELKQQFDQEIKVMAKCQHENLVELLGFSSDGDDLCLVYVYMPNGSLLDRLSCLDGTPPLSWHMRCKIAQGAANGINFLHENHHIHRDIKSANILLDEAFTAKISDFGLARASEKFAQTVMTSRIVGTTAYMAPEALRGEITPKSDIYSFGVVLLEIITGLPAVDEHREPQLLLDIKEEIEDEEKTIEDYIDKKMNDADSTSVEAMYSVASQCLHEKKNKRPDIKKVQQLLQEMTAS

[7] = molecular target: T1, Interleukin-1 receptor-associated kinase 4 (Homo sapiens); settings: at 10 µM
[8] = molecular target: Insulin receptor-related protein (Homo sapiens) (UniProt P14616); settings: at 1 µM
[9] = molecular target: Insulin receptor-related protein (Homo sapiens) (UniProt P14616); settings: at 10 µM
[10] = molecular target: T2, Tyrosine-protein kinase ITK/TSK (Homo sapiens) (UniProt Q08881); settings: at 1 µM
T2 sequence (whole entry): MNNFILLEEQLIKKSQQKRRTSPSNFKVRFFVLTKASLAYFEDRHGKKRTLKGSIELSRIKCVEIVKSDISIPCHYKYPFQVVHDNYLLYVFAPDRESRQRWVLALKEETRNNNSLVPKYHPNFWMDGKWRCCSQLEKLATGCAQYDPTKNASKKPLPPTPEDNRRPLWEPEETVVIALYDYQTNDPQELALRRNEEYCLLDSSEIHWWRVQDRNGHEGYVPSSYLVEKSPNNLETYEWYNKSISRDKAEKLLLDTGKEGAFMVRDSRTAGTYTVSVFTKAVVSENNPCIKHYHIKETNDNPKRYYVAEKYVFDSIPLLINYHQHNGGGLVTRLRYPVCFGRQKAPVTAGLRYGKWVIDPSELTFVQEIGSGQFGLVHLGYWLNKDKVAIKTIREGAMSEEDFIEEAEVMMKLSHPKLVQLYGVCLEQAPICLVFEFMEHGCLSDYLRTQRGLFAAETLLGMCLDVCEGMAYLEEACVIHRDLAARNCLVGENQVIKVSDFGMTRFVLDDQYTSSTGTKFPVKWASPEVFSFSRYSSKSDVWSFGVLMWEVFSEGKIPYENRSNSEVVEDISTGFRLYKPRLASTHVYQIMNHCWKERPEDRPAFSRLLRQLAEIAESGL

Insulin receptor-related protein (Homo sapiens), sequence (P14616 27-742 limits assumed): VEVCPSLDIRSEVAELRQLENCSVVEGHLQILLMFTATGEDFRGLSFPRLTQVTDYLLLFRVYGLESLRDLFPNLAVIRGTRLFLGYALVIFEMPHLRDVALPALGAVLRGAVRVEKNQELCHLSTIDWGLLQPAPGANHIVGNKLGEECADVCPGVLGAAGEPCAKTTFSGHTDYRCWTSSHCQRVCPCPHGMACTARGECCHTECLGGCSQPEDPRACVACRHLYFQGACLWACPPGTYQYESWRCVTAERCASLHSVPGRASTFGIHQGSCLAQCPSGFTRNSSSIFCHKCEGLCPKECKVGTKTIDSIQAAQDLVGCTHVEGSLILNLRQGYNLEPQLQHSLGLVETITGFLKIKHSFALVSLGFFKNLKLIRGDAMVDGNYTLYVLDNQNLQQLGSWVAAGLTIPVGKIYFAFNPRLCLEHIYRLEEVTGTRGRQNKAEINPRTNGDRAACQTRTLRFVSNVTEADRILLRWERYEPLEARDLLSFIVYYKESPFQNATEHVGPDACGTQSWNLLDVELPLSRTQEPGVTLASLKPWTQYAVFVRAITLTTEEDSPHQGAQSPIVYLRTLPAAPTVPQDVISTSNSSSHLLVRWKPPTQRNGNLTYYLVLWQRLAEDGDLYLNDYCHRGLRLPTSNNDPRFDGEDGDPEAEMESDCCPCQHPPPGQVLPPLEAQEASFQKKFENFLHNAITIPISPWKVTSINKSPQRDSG
Insulin receptor-related protein (Homo sapiens), sequence (P14616 747-1297 limits assumed): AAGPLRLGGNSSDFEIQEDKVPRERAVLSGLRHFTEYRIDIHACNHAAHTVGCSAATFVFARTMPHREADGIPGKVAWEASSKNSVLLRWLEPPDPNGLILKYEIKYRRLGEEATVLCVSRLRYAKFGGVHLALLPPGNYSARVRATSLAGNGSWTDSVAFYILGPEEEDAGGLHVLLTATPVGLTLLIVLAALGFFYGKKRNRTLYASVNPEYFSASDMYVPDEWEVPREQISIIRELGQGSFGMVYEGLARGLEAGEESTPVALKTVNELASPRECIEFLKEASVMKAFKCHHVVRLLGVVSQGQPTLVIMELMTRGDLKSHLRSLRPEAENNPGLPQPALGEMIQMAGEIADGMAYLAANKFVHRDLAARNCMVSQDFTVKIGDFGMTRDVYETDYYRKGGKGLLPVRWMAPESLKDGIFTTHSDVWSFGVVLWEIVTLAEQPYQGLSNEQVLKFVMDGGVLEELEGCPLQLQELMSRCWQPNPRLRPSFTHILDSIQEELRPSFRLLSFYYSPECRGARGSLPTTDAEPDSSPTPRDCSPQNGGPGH
Insulin receptor (Homo sapiens), sequence (P06213 28-758 limits assumed): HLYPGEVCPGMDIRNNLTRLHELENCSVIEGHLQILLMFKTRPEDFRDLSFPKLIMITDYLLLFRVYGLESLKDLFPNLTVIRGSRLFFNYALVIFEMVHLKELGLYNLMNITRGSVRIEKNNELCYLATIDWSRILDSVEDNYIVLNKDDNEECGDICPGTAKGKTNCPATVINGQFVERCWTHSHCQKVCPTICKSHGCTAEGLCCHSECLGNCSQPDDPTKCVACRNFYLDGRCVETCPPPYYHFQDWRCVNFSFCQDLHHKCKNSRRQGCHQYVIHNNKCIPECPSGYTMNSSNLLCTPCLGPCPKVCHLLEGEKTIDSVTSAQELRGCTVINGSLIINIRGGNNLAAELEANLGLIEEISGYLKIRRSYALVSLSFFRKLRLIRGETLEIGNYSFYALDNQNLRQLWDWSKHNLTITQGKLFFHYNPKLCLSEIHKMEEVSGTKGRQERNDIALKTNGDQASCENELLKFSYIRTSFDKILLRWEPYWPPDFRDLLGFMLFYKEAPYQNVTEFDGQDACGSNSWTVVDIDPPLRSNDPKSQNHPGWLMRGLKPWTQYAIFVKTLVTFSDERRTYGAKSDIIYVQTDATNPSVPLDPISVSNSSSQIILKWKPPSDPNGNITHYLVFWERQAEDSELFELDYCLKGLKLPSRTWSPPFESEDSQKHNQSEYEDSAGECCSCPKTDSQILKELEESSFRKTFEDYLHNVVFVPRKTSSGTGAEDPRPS
Insulin receptor (Homo sapiens), sequence (P06213 763-1382 limits assumed): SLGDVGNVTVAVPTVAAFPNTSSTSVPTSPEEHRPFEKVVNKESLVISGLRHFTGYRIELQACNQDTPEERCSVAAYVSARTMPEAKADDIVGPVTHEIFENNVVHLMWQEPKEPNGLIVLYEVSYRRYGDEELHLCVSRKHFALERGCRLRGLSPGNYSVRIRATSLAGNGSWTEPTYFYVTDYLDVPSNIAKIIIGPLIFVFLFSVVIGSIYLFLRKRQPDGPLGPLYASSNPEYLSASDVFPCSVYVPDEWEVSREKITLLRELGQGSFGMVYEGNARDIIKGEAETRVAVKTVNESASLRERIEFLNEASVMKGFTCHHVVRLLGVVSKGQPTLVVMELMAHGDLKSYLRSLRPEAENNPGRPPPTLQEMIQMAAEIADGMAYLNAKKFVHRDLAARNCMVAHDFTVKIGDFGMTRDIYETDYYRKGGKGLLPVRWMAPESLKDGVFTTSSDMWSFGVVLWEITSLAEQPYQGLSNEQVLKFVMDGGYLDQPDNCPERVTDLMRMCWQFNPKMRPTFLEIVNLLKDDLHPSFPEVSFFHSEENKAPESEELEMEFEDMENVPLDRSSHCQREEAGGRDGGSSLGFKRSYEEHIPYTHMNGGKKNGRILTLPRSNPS
Interleukin-1 receptor-associated kinase 1 (Homo sapiens), sequence (P51617 whole entry, looked up): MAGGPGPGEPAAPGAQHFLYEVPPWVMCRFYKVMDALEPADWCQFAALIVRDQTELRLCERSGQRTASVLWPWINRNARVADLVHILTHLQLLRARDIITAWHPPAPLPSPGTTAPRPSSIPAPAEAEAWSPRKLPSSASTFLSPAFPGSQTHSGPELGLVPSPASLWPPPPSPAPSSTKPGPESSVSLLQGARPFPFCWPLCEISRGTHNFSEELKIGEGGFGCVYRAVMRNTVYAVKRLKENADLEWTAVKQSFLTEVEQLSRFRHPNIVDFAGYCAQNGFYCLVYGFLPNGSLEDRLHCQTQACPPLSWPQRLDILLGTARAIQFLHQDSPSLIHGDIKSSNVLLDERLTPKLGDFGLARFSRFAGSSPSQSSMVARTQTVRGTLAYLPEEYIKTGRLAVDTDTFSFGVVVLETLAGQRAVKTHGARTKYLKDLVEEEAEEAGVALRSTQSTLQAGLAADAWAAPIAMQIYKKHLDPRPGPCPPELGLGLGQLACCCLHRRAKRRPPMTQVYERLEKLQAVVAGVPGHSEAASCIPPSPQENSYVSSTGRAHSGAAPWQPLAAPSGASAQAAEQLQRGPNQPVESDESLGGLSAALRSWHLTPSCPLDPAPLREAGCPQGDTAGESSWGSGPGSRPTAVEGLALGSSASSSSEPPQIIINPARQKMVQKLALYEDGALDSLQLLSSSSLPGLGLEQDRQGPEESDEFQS

Structure (SMILES)	residual activity [1] [%]	residual activity [2] [%]	residual activity [3] [%]	residual activity [4] [%]	residual activity [5] [%]	residual activity [6] [%]	residual activity [7] [%]	residual activity [8] [%]	residual activity [9] [%]	residual activity [10] [%]
Nc1cccc(-c2cc3c(Oc4cccc(O)c4)ncnc3[nH]2)c1	46	103	78	69	20	79	69	98	58	68
Cn1nc2c3c(cccc31)C(=O)c1ccccc1-2	74	81	63	90	87	76	47	103	89	100
Cc1cc2ncc(-c3ccccc3)nc2cc1C				99	94			124	71	93
N#CC(C#N)=C(N)/C(C#N)=C/c1ccc(O)cc1	83	98	93		84			142	76	
N#CCCc1ccc2c(c1)-c1[nH]c3ccc([N+](=O)[O-])cc3c1CC(=O)N2			76	45	20	62	28	100	81	81
Oc1c2ccccc2c2c3c(cccc13)N=N2	47	70	26	69	42	36	11	102	51	67
Nc1nc(Nc2ccc(S(N)(=O)=O)cc2)nn1C(=S)Nc1c(F)cccc1F				8	16	8	0			44
CC(=O)c1ccc(N2CCOCC2)cc1O	81	104	97	105	95	95	98			97
Cc1cc(Nc2nc(-c3ccccc3)nc3ccccc23)n[nH]1	5	36	7	69	23	45	12	8	1	5
COc1cc2ncnc(Nc3ccc(NC(=O)c4ccccc4)cc3)c2cc1OC	92	105		100	99		97		79	
O=c1cc(-c2cccc3c2Sc2ccccc2S3)oc(N2CCOCC2)c1	136	98	99	102		100	98	119	96	105
CCN(CC)CCCCN1c2ccccc2Oc2ccc(Cl)cc21	112	102	104	111	105	118	107	121	102	108
Cc1cccc(-c2[nH]c(C(C)(C)C)nc2-c2ccc3c(c2)OCO3)n1	89			87	75			104	88	96
CO[C@@H]1[C@H](N(C)C(=O)c2ccccc2)C[C@H]2O[C@]1(C)n1c3ccccc3c3c4c(c5c6ccccc6n2c5c31)C(=O)NC4		80	72	85	74	53	47	98	57	56
O=C1NC(=O)/C(=C\c2ccc3nccnc3c2)S1	94	103	97	76	35	104	91	127	58	97
COc1cc2ncnc(N3CCN(C(=O)Nc4ccc(Oc5ccccc5)cc4)CC3)c2cc1OC	113	98	97	76	57	87	98	117	80	88
c1ccc2c(-c3ccncc3)c[nH]c2c1	70	97	87	76	57	94	99		83	101
COc1ccc(CNc2nc(N(CCO)CCO)nc3c2ncn3C(C)C)cc1	85	90	77	91	107	71	71	92	87	94
CNc1cc2c(Nc3cccc(Br)c3)ncnc2cn1	48	96	103	95	75	96	61	135	71	104
